We go through 47 sequences from the supplement of paper PMC10338343.

± gives the standard deviation. Over roughly 3,000 sequences, “pre-steady-state target cleavage rate” has its median near 0.0079; the highest 2% begin near 0.2. For the sample, the highest values were picked, then their nearest neighbours and some sequences at random. Some results are limits rather than exact numbers.

The assay concerns MILI (PIWIL2) piRISC loaded with piRNA #2 (26 nt). Briefly: pre-steady-state target cleavage rate (min^-1); MIWI and MILI are mouse PIWI proteins and EfPiwi is from a freshwater sponge; tags in brackets are library labels; higher = faster piRNA-guided slicing of the target. Conditions: guide: piRNA #2 5'p-UUAGGUAACCCAGUAGAUCCAGAGGA; auxiliary factor: 500 nM mouse GTSF1. On the procedure:
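Cleave-'n-Seq: a library of target RNAs (target site embedded in constant flanks, ACAGCATTCCGCGTTAGTGATATCCG... 5' flank; DNA-blocked outside the site) at 0.1 nM was incubated with 1 nM active mouse MILI or MIWI piRISC (synthetic 5'-monophosphorylated piRNA guide) with or without 500 nM mouse GTSF1 at 33 °C for 1 min to 16 h. Uncleaved targets were sequenced and normalised to non-target controls, and the pooled three trials were fitted to a burst-and-steady-state model to give the pre-steady-state cleavage rate (min^-1; k3 is constrained to at most 1e-4). Sequence is the target site only; target names encode pairing extent (gX:gY) and contiguous / 1-mismatch / 2-mismatch / bulge geometry. Fits with R² ≤ 0 are excluded.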
Consider CUUAACCUCUGGUUCUACUGGGUUACCUAA, for which the “pre-steady-state target cleavage rate” value worked out at 0.141 ± 0.031.

With CUUAUCCUCUGCAUCUACUGGGUUACGUAA, the “pre-steady-state target cleavage rate” value was 0.483 ± 0.2.

Regarding CUUAUCCUCUGGUUCUACUGCGUUACCUAA, the “pre-steady-state target cleavage rate” value stood at 0.0261 ± 0.0078.

Consider CUUAAGGAGUGGAUCUACUGGGUUACCGUAA, for which the “pre-steady-state target cleavage rate” value was 0.0155 ± 0.0079.

Regarding CUUAUCCUCUGGAUCCUACUGGGUUACCUAA, the “pre-steady-state target cleavage rate” value amounted to 0.0665 ± 0.018.

For the sequence CUUAUCCUCUGGAUCUACUGGGUUACCUA, the “pre-steady-state target cleavage rate” value was found to be 0.159 ± 0.032.

With CUUAAGGUCAGGAUCUACUGGGUUACCUUA, the “pre-steady-state target cleavage rate” value stood at 0.0166 ± 0.0094.

For CUUAAGGAGACCUUCUACUGGGGUACCUAA, the “pre-steady-state target cleavage rate” value is below 0.0001.

Take CUUAUGCUCUGGAUCUACUGCGUUACCUAA: the “pre-steady-state target cleavage rate” value came to 0.0127 ± 0.0036.

Turning to CUUAACCUCUGGAGCUACUGGGUUACCUAA, the “pre-steady-state target cleavage rate” value was 0.226 ± 0.049.

With CUUAUCCUCUGGAUGUACUGGGUAACCUAA, the “pre-steady-state target cleavage rate” value turned out to be 0.0198 ± 0.0082.

CUUAUCCUCUGGAUCUACUGGAUUACCUAA: the “pre-steady-state target cleavage rate” value was 0.0307 ± 0.0083.

On to CUUAACCUCUGGACUCUACUGGGUUACCUAA, for which the “pre-steady-state target cleavage rate” value came out at 0.0674 ± 0.018.

CUUAACCUCUGGAUCUUCUGGGUUUCCUAA: the “pre-steady-state target cleavage rate” value worked out at 0.243 ± 0.083.

For the sequence CUUAACCUCUGGGUCUACUGGGUUACCUAA, the “pre-steady-state target cleavage rate” value was found to be 0.169 ± 0.029.

In the case of CUUAUCCUCUGGAUGUACUGCGUUACCUAA, the “pre-steady-state target cleavage rate” value amounted to 0.0106 ± 0.0045.

In the case of CUUAACCUCUGGAUCAACUGGGUUUCCUAA, the “pre-steady-state target cleavage rate” value stood at 0.101 ± 0.038.

For CUUAACCUCUGCAUCUACUGGGUUACGUAA, the “pre-steady-state target cleavage rate” value was 0.155 ± 0.069.

As to CUUAUCCUCUCGAUCUACUGGGUUACCAAA, the “pre-steady-state target cleavage rate” value came out at 0.13 ± 0.025.

For the sequence CUUAUCCUCUGGAUCUACUGGGUAUGCUAA, the “pre-steady-state target cleavage rate” value was 0.092 ± 0.023.

For CUUAAGGUCUGGAUCUACAGGGUUAGCUAA, the “pre-steady-state target cleavage rate” value was determined as 0.0446 ± 0.012.

Take CUUAAGCUCUGGUUCUACUGGGUUACCUAA: the “pre-steady-state target cleavage rate” value came to 0.131 ± 0.027.

For the sequence CUUAUCCUCUGCAUCUACUGGGUUUCCUAA, the “pre-steady-state target cleavage rate” value is 0.165 ± 0.071.

Regarding CUUAAGCUCUGGAUCAACUGGGUUUCCUAA, the “pre-steady-state target cleavage rate” value turned out to be 0.0481 ± 0.015.

Turning to CUUAACCUCUGGAUCUACUGGGUUACCUUA, the “pre-steady-state target cleavage rate” value was 0.111 ± 0.026.

Consider CUUAACCUCUGGUACUACUGGGUUACCUAA, for which the “pre-steady-state target cleavage rate” value was determined as 0.256 ± 0.074.

As for CUUAUCCUCUGGAUCUAUGGGUUACCUAA, the “pre-steady-state target cleavage rate” value stood at 0.0334 ± 0.0086.

With CUUAUCCUCUGGUUCUACUGGGUUACCAAA, the “pre-steady-state target cleavage rate” value is 0.453 ± 0.15.

Consider CUUAAGGAGACCUAGAUCUGGGUAACCAAA, for which the “pre-steady-state target cleavage rate” value is below 0.0001.

As to CUUAUCCUCUGGAUCUACUGGGAUAGCUAA, the “pre-steady-state target cleavage rate” value is 0.0182 ± 0.0088.

Regarding CUUAAGGAGUAGGAUCUACUGGGUUACCUAA, the “pre-steady-state target cleavage rate” value was 0.00494 ± 0.0041.

As for CUUAAGCUCUCCUUCUACUGGGUUACCUAA, the “pre-steady-state target cleavage rate” value was 0.0472 ± 0.016.

Consider CUUAAGGACUGGAUCUACGGGGUUACCUAA, for which the “pre-steady-state target cleavage rate” value stood at 0.0466 ± 0.013.

On to CUUAUCCUCUAGAUCUACUGGGUUACCUAA, for which the “pre-steady-state target cleavage rate” value amounted to 0.224 ± 0.034.

In the case of CUUAACCUCUGGACCUACUGGGUUACCUAA, the “pre-steady-state target cleavage rate” value amounted to 0.0796 ± 0.023.

Take CUUAUCCUCUGGUUCUACUGGGUUACGUAA: the “pre-steady-state target cleavage rate” value was 0.634 ± 0.25.

Consider CUUAUCCUCUGGAGCUACUGGGUUACCUAA, for which the “pre-steady-state target cleavage rate” value is 0.238 ± 0.052.

Take CUUAUCCUCAGCAUCUACUGGGUUACCUAA: the “pre-steady-state target cleavage rate” value is 0.271 ± 0.06.

Take CUUAUCCUCACCAUCUACUGGGUUACCUAA: the “pre-steady-state target cleavage rate” value worked out at 0.127 ± 0.051.

On to CUUAAGGUCUGCAUCUACUGGGUUACCAAA, for which the “pre-steady-state target cleavage rate” value was determined as 0.0157 ± 0.0062.

Regarding CUUAUCCUCUGGAUCUACUGGGUUACCUGAA, the “pre-steady-state target cleavage rate” value amounted to 0.384 ± 0.17.

On to CUUAAGCUCUGGAUGUAGUGGGUUACCUAA, for which the “pre-steady-state target cleavage rate” value is 0.061 ± 0.011.

As for CUUAUCCUGUGGAUCUACUGGGUUACGUAA, the “pre-steady-state target cleavage rate” value stood at 0.0102 ± 0.0038.

Consider CUUAACCUCUGGUAGUACUGGGUUACCUAA, for which the “pre-steady-state target cleavage rate” value is 0.078 ± 0.025.

Take CUUAACCUCUGGAUCUCCUGGGUUACCUAA: the “pre-steady-state target cleavage rate” value turned out to be 0.213 ± 0.084.

Take CUUAUCCUCUGCGAUCUACUGGGUUACCUAA: the “pre-steady-state target cleavage rate” value turned out to be 0.0876 ± 0.015.

Turning to CUUAUCCUCUGGAUCUACUGGGUUACCUUA, the “pre-steady-state target cleavage rate” value was 0.13 ± 0.026.
